Bioassay records from PubChem.
Sampled rows, rich in hits. Any-hit rate of the full collection: about 3.2%.
PG9 binder: PG9 antibody binding by small molecule; inhibition, % at 6.7 µM; TR-FRET gp120-PG9 antibody binding; 360,000 compounds, 0.43% hits; in the data active = inhibition above about 8.5%
MsrA inhibitor: bovine MsrA inhibition; purified bovine MsrA, absorbance read-out; inhibition, % at 15.5 µM; 360,000 compounds, 0.75% hits; in the data active = inhibition above about 4.5%;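 note: 0% = vehicle wells with enzyme and 100% = reference inhibitor wells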
HGIII-sPLA2 inh: Blocks human group III sPLA2 activity; Q9NZ20; QFRET BODIPY PC-A2 liposome hydrolysis, fluorescence; inhibition, % at 12.2 µM; 370,000 compounds, 0.56% hits;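 active = inhibition above mean plus 3 SD of compounds lying within the high and low control bounds, cut at about 19% in these data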;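 note: 0% = median of test compound wells and 100% = no enzyme DMSO wells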
Target sequence (Q9NZ20 whole entry, looked up): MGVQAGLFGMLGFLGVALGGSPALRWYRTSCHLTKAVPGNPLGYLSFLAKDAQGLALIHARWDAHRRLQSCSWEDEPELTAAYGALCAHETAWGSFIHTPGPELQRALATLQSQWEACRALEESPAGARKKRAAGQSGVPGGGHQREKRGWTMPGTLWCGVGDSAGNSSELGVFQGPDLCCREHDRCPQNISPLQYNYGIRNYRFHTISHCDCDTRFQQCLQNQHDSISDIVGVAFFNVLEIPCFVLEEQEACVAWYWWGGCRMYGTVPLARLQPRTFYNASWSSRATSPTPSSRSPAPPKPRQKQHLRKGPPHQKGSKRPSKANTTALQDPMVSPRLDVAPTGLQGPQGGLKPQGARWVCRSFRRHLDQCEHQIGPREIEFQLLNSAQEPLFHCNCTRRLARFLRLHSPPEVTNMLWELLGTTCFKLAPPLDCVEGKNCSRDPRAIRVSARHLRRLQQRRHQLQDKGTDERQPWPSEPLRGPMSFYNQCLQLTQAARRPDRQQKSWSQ
rCAG RNA binder: molecules binding r(CAG) RNA repeats. r(CAG) RNA repeat, TO-PRO-1 dye displacement fluorescence. inhibition, % at 3 µM. 370,000 compounds, 1.3% hits. AID 651821;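 active = inhibition above the plate cutoff, the mean of all test compounds on that plate plus 3 SD, cut at about 35% in these data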;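 note: 0% = DMSO alone and 100% = 100 µM mitoxantrone as full dye displacement; higher means more dye released from RNA so lower well fluorescence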
MsrA act: bovine methionine sulfoxide reductase A activation; purified bovine MsrA, absorbance read-out; activation, % at 10.6 µM; 360,000 compounds, 0.3% hits; in the data active = activation above about 7.5%;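 note: 0% = vehicle and 100% = reference activator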
rCAG binder conf: r(CAG) RNA repeat binding, confirmation; shares compounds with rCAG RNA binder; TO-PRO-1 dye displacement fluorescence; inhibition, % at 3 µM; 4,300 compounds, 70% hits; AID 652065;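 active = inhibition above a per-plate cutoff, the mean inhibition of sample wells plus 3 SD, cut at about 35% in these data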;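 note: loss of TO-PRO-1 fluorescence as compound displaces dye from 1x1 AA loop RNA; 0% = DMSO only wells and 100% = 100 µM mitoxantrone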
dCAG dye counter: DNA CAG dye complex inhibition counter-screen. 4,300 compounds, 94% hits. d(CAG) DNA oligo TO-PRO-1 dye displacement, fluorescence. shares compounds with rCAG RNA binder. inhibition, % at 3 µM;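 active = inhibition above its plate's cutoff, the mean test-well inhibition plus 3 SD, cut at about 4.8% in these data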;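 note: 0% = DNA dye mix with DMSO and 100% = 100 µM mitoxantrone; hits displace the dye from DNA and so lower well fluorescence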
DNA CAG DR: DNA CAG dye complex inhibition, dose response counter-screen | shares compounds with rCAG RNA binder | DNA CAG/GTC duplex TO-PRO-1 dye displacement fluorescence | IC50, µM | 250 compounds, 20% hits; in the data active = IC50 below about 10 µM
An asterisk follows results filed as active; i = inactive; nt = no result given.

SMILES | PG9 binder | MsrA inhibitor | HGIII-sPLA2 inh | rCAG RNA binder | MsrA act | rCAG binder conf | dCAG dye counter | others
CCOC(=O)[C@@H](CCc1ccccc1)N[C@@H](C)C(=O)N1CCC[C@H]1C(=O)O | nt | nt | -2 | 0 | nt | nt | nt
Cn1ncc2c(Nc3ccc(Br)cc3)nc(Nc3ccc(Br)cc3)nc21 | -2 | 1 | -2 | 49* | -3 | 33 | 13*
O=C(O)CN1C(=O)/C(=C/c2ccccc2Cl)Oc2ccccc21 | 0 | 4 | -7 | 39* | -2 | 35* | 7.3*
O=C(/C=C/c1ccccc1)Nn1c(-c2cccs2)nc2ccccc2c1=O | -2 | 0 | -13 | 12 | -1 | nt | nt
O=C(O)CN1C(=O)/C(=C\c2cc(Br)ccc2OCc2ccc(F)cc2)SC1=S | -3 | 1 | -37 | 81* | -6 | 89* | 61*
O=C(Cc1ccc(Cl)cc1)Nc1ccc(S(=O)(=O)Nc2cnc3ccccc3n2)cc1 | 0 | 3 | -64 | 63* | -5 | 59* | 23*
N#CCC[C@@H]1CC[C@]2(CCCN(C(=O)c3ccco3)C2)O1 | nt | nt | 7 | 1 | nt | nt | nt
O=C1N=C(N2CCOCC2)S/C1=C\c1cccnc1 | 0 | 2 | 0 | -1 | 1 | nt | nt
O=C(Nc1c(-c2ccccc2)nc2ncccn12)c1ccccc1 | nt | nt | 1 | 6 | nt | nt | nt
COc1ccc(CNC(=O)CN(C(=O)c2snc(C(N)=O)c2N)c2ccc(F)cc2)cc1 | -2 | 0 | 0 | 2 | 0 | nt | nt
COc1ccc(/C=N/Nc2cc(C)nc(N)n2)cc1 | 2 | 4 | 7 | 1 | -1 | nt | nt
COc1ccc([C@@H]2CC=C(C(=O)O)[C@H](c3ccccc3F)N2S(=O)(=O)c2ccccc2C)cc1 | -1 | -1 | -8 | 41* | -2 | 41* | 11*
COc1ccc([C@H]2OC(=O)C[C@H]2C(=O)N2CCN(c3ccccc3C(F)(F)F)CC2)cc1OC | nt | nt | -8 | -1 | nt | nt | nt
CC1=C(C(=O)Nc2ccccc2)C(c2ccc(Cl)cc2)n2c(s/c(=C/c3cccc(OCC(=O)O)c3)c2=O)=N1 (stereo not given) | -1 | 2 | -25 | 67* | -2 | 87* | 63*
COc1ccccc1/C=N/NC(=O)c1ccc(=O)n(C)c1 | 0 | 3 | 17 | -2 | -9 | nt | nt
Nc1nc(Cl)nc2c1ncn2[C@@H]1O[C@H](CO)[C@@H](O)[C@@H]1F | nt | nt | 4 | 1 | nt | nt | nt
COC(CNC(=O)[C@H](Cc1c[nH]c2ccccc12)NC1(C(=O)NC2CCCCC2)CCCCC1)OC | nt | nt | -54 | nt | nt | nt | nt
CCCN1C(=O)c2ccc(C(=O)Nc3cc(C)ccc3O)cc2C1=O | -2 | 2 | -9 | 6 | -5 | nt | nt
O=C(O)C1CCCN1c1nc(-c2ccc(Cl)c(Cl)c2)cc(C(F)(F)F)n1 (stereo not given) | -1 | 0 | -11 | 44* | -4 | 43* | 12* | DNA CAG DR=>30
CCOC(=O)[C@]12CCCCC/C=C\1N(Cc1ccc(OC)cc1)C(=O)[C@H]2CC(=O)NCc1cccc(C(F)(F)F)c1 | nt | nt | -13 | 2 | nt | nt | nt
N#Cc1ccc(-c2nc3ccc(Br)cn3c2Cc2cccc(F)c2)cc1 | 4 | 0 | -25 | 22 | -2 | nt | nt
CCCCNC(=O)C1CCCN1C(=O)Nc1ccc(Cl)cc1 (stereo not given) | nt | nt | -3 | 1 | nt | nt | nt
COC(=O)[C@@]12CCCCC3=C1N(CCC3)C(=O)[C@H]2CC(=O)NCc1ccc(C)o1 | nt | nt | 0 | 2 | nt | nt | nt
CCn1nc(NS(=O)(=O)c2ccccc2)c2cc3cccc(C)c3nc21 | -1 | 1 | -5 | 41* | -2 | 33 | 11*
N#Cc1c(C(F)(F)F)cc(-c2cccs2)nc1SC(C(=O)O)c1ccccc1 (stereo not given) | 0 | 2 | -19 | 78* | -1 | 77* | 31* | DNA CAG DR=i
SMILES | PG9 binder | MsrA inhibitor | HGIII-sPLA2 inh | rCAG RNA binder | MsrA act | rCAG binder conf | dCAG dye counter | others
COc1ccc(NS(=O)(=O)c2cccc(C(=O)Nc3ccccc3C(=O)O)c2)cc1 | 0 | -1 | -33 | 66* | -4 | 52* | 20*
COC(=O)[C@]12C[C@H](CC(=O)NCc3cccc(C(F)(F)F)c3)C(=O)N(CCc3ccc(OC)c(OC)c3)C1=C[C@H](COCc1ccccc1)O[C@@H]2C | nt | nt | -21 | 2 | nt | nt | nt
Cc1c[nH]c2cccc(-c3cc4ccccc4o3)c12 | nt | nt | -41 | 7 | nt | nt | nt
CC1=Nc2ccccc2/C1=C/c1c(N)n2c(S(=O)(=O)C(C)C)nsc2nc1=O | -2 | 2 | -25 | 73* | -5 | 59* | 21*
CC(=O)c1sc(NS(=O)(=O)c2ccc(C)cc2)nc1-c1ccccc1 | -2 | 2 | -31 | 42* | -4 | 34 | 7.5*
COc1ccc(OC)c(C=NNC(=O)c2ccccc2NS(=O)(=O)c2cccs2)c1 | 0 | 4 | -7 | 60* | -4 | 50* | 15*
Cc1ccc(S(=O)(=O)N(C(=O)c2ccco2)c2cc3sc(=O)oc3c3ccccc23)cc1 | 1 | 2 | 6 | 88* | -2 | 40* | 17*
Cc1ccc(-n2c(O)c(C=Nc3ccccc3-c3n[nH]c(=S)[nH]c3=O)c3ccccc3c2=O)cc1C | 2 | 1 | 0 | 77* | -7 | 81* | 48*
Cc1ccccc1/C=C1\SC(=S)N(/N=C/c2cc([N+](=O)[O-])ccc2O)C1=O | -2 | 1 | -3 | 37* | -8 | 34 | 10*
CCN(c1ccc(C)cc1C)S(=O)(=O)c1nnc(NC(=O)c2ccco2)s1 | -1 | 3 | -16 | 59* | -10 | 45* | 14*
COc1ccc(-n2c(SCC(=O)N/N=C/c3ccccc3OCC(=O)O)nc3ccccc3c2=O)cc1 | 1 | 2 | -13 | 43* | -7 | 47* | 13*
N#C/C(=C\c1ccc(O)c(Br)c1)C(=O)NCc1ccccc1 | -2 | -1 | -10 | 20 | -3 | nt | nt
O=C1CCCC2=C1C(c1cn(-c3ccccc3)nc1-c1cccs1)c1c([nH]c(=O)[nH]c1=O)N2 (stereo not given) | 1 | -1 | -4 | 39* | -2 | 27 | 15*
O=C(O)Cn1cc(/C=N/NC(=O)c2cc3cc(Br)ccc3o2)c2ccccc21 | -3 | 5 | -12 | 50* | -7 | 56* | 17*
COc1cc(NC(=O)c2ccccc2)c(C)cc1NC(=O)CSc1nnc(-c2ccccc2F)n1-c1ccc(C)cc1 | nt | nt | -18 | 11 | nt | nt | nt
COc1ccc(CC(N)c2csc(NC(=O)Nc3ccc(F)cc3)n2)cc1 (stereo not given) | 2 | 4 | 6 | 43* | -1 | 21 | 9.5*
O=c1[nH]c(=S)[nH]c2c1C(c1ccc(Br)cc1)c1c([nH]c(=S)[nH]c1=O)O2 | -1 | 0 | -26 | 87* | -5 | 84* | 48*
CCc1nc(SCC(=O)Nc2cc(C)on2)c2c(C)c(C)sc2n1 | 0 | 1 | 4 | 0 | 0 | nt | nt
O=C(N/N=C/c1ccncc1)c1cc2ccccc2cc1O | -4 | 4 | -7 | 34 | -1 | nt | nt
CNC(=S)N/N=C/c1c(C(=O)OC)cnn1-c1ccc(Cl)cc1 | nt | nt | 11 | nt | nt | nt | nt
